# In PubChem BioAssay:
# Activity calls are given as the source filed them. Unless noted, how the calls were made is not given here.
# Key:
# [1] = anti-His antibody binders, primary screen, artefact control for SMM control protein annotation, biochemical, small-molecule microarray, 635 nm fluorescence (AID 1128); details: anti-His Alexa647 antibody binding, higher = more signal;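 further: score merges feature fluorescence with signal-to-noise for each printed compound spot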
# [2] = tested on: Human papillomavirus type 1a E7 protein (residues 1-88); assay: HPV1a E7 small-molecule binders, primary screen, biochemical, small-molecule microarray, residues 1-88, 635 nm (AID 1129); details: small-molecule microarray binding, fluorescence 635 nm; higher = more signal
# [3] = molecular target: Focal adhesion kinase 1 (Homo sapiens) (UniProt Q05397); assay: small-molecule microarray binders of FAK, primary screen, biochemical, 635/667 nm fluorescence, BSA, DTT (AID 1130); details: PTK2 binding, 635 nm fluorescence, higher = more signal;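 further: composite of spot emission at 667 nm and signal to noise over triplicate slides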
# Focal adhesion kinase 1 (Homo sapiens), sequence (Q05397 whole entry, looked up): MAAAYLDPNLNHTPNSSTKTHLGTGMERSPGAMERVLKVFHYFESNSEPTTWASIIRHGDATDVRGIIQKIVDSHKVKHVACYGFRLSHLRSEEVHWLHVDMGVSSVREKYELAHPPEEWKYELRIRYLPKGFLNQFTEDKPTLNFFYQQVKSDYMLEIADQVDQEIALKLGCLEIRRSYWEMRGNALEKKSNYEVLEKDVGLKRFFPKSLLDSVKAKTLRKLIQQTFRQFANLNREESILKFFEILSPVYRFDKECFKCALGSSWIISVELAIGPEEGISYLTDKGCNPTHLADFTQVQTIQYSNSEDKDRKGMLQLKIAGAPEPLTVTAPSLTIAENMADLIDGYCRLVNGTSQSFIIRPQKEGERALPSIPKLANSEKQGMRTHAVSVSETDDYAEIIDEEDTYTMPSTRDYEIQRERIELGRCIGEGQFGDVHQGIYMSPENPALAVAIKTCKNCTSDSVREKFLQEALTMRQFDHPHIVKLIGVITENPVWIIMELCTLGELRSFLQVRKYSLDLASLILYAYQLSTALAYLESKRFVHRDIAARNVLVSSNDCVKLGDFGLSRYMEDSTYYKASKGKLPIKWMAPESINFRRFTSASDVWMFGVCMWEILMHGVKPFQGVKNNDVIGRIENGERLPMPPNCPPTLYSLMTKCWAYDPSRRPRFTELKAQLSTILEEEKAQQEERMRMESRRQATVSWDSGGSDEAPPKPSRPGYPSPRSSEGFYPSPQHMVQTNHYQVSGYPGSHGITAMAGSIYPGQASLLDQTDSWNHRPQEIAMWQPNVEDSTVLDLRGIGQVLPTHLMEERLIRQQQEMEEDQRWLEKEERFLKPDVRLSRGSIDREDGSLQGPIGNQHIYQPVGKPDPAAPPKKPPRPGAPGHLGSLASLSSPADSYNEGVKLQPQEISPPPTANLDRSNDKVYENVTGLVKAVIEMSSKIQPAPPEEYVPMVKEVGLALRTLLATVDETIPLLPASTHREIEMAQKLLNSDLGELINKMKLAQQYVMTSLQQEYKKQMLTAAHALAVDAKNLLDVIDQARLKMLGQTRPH
# [4] = tested on: Fibrinogen (Alexa647-labelled); assay: fibrinogen binders on compound microarrays, profiling panel, artefact control for SMM control-protein annotation, biochemical, small-molecule microarray, 635/667 nm fluorescence (AID 1131); details: fibrinogen-A647 binding fluorescence, higher = more signal;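 further: z-score merges 667 nm fluorescence with per-spot signal-to-noise over triplicate slides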
# [5] = molecular target: Follistatin (Homo sapiens) (UniProt P19883); assay: follistatin binders on small-molecule microarrays, primary screen, biochemical, small-molecule microarray, 635/667 nm fluorescence (AID 1132); details: FST binding, 635 nm fluorescence, higher = more signal
# Follistatin (Homo sapiens), sequence (P19883 whole entry, looked up): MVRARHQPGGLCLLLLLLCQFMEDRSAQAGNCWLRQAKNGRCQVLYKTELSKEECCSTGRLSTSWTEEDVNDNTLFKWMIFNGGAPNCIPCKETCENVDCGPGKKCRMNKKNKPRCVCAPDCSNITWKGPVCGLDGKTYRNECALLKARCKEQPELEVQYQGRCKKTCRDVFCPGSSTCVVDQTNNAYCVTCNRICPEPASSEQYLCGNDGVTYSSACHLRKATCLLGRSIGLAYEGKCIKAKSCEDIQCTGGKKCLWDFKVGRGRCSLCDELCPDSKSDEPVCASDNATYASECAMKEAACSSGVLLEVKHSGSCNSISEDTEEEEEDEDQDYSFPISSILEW
# [6] = molecular target: Fibroblast growth factor 2 (Homo sapiens) (UniProt P09038); assay: FGF2 binders on small-molecule microarrays, primary screen, biochemical, small-molecule microarray, 635/667 nm fluorescence (AID 1133); details: small-molecule microarray binding, FGF2, fluorescence 635/667; higher = more signal
# Fibroblast growth factor 2 (Homo sapiens), sequence (P09038 whole entry, looked up): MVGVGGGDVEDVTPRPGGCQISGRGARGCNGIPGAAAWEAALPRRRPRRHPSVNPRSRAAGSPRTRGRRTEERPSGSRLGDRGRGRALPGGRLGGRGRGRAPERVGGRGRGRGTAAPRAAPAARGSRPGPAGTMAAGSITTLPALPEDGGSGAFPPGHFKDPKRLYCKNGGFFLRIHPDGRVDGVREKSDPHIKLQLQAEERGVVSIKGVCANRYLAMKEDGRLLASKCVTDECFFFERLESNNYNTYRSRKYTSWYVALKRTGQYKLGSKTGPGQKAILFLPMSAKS
# [7] = mitochondrial membrane potential change in A549 cells, profiling panel, cell-based, JC-1 fluorescence, basal, 24 h, 100 nL (AID 1138); details: higher = more signal;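 further: A549 lung adenocarcinoma cells under basal conditions with no added stimulus; test concentration not given here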
# Lefty1 = Lefty1 binders on small-molecule microarrays, primary screen, biochemical, small-molecule microarray, 635/667 nm fluorescence (AID 1139); details: small-molecule microarray binding, fluorescence 635/667; higher = more signal
# [8] = tested on: wheat germ agglutinin (Triticum aestivum), Alexa647-labelled; assay: wheat germ agglutinin binders on compound microarrays, profiling panel, artefact control for SMM control-protein annotation, biochemical, small-molecule microarray, 635/667 nm fluorescence (AID 1140); details: WGA-A647 binding, 635 nm fluorescence, higher = more signal;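 further: score merges 667 nm feature emission with signal to noise over triplicate slides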
# [9] = molecular target: Luciferin 4-monooxygenase (Photinus pyralis) (UniProt P08659); assay: firefly luciferase enzyme inhibitors, primary screen, biochemical, luminescence, purified enzyme, 2006 set (AID 1141); details: SteadyGlo luminescence, 30 min, higher = more signal, called active from +8 up or from −8 down;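 further: cell-free assay with purified firefly luciferase at 100 ng per well in PBS; test concentration not given here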
# Luciferin 4-monooxygenase (Photinus pyralis), sequence (P08659 whole entry, looked up): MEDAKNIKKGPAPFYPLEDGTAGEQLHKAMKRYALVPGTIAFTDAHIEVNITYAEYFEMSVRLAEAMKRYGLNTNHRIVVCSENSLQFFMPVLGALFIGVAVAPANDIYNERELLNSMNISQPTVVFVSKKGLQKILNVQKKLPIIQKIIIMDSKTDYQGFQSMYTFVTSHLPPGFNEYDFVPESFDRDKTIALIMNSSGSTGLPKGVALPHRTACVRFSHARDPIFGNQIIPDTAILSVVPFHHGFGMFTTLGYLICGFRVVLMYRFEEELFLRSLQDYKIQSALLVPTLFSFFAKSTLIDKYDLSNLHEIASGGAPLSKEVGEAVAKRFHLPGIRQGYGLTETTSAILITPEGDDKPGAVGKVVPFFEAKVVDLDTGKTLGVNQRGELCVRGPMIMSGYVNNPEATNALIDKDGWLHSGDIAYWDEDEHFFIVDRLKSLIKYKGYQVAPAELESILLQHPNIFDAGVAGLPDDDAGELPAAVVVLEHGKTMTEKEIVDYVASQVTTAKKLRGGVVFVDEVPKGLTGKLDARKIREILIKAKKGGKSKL
# [10] = tested on: Wnt5a (protein binding on small-molecule microarray); assay: Wnt5a binders on small-molecule microarray, primary screen, biophysical, 635/667 nm fluorescence (AID 1142); details: 635 nm fluorescence, higher = more signal;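 further: fluorescence read at 667 nm with signal to noise per printed feature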
# [11] = cell viability in Huh7 cells, primary screen, cytotoxicity control for HCV replication inhibitor project, CellTiter-Glo luminescence, basal, 48 h (AID 1143); details: Huh7 HCV replicon, higher = more signal, called active from +8 up or from −8 down;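 further: Huh7 hepatoma cells carrying a hepatitis C replication reporter with no stimulus; test concentration not given here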
# [12] = P. aeruginosa biofilm formation inhibitors, primary screen, PAO1 strain, BacTiter-Glo luminescence, LB-PBS (AID 1144); details: 12 h, higher = more signal
# [13] = CREB reporter modulators without forskolin, primary screen, cell-based, PC12, CRE-LacZ reporter, unstimulated (AID 1145); details: no forskolin, luminescence, 4.5 h, higher = more signal, called active from +8 up or from −8 down
# [14] = CREB reporter modulators under forskolin, primary screen, cell-based, PC12, CRE-LacZ reporter, forskolin-stimulated (AID 1146); details: luminescence, 4.5 h, higher = more signal, called active from +8 up or from −8 down;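 further: PC12 cells with 6xCRE LacZ reporter stimulated by forskolin 10 µM; beta-galactosidase reporter signal reflecting CREB driven transcription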
# [15] = molecular target: Streptavidin (Streptomyces avidinii) (UniProt P22629); assay: streptavidin binders on small-molecule microarray, primary screen, artefact control for SMM compound annotation, biophysical, 635/667 nm fluorescence (AID 1147); details: streptavidin binding, higher = more signal;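 further: signal reflects streptavidin binding to arrayed compounds as a control protein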
# Streptavidin (Streptomyces avidinii), sequence (P22629 whole entry, looked up): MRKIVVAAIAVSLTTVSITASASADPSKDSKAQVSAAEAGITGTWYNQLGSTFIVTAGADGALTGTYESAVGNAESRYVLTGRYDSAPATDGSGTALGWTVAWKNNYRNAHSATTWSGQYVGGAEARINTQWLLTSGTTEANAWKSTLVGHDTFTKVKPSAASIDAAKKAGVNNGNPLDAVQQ
# [16] = small-molecule binders of probe aInhba, primary screen, biochemical, small-molecule microarray, 635/667 nm fluorescence (AID 1148); details: higher = more signal;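 further: score merges 667nm spot fluorescence with signal-to-noise for antibody binding to printed compounds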
# Torsin-1A (Homo sapiens) [17] = molecular target: Torsin-1A (Homo sapiens) (UniProt O14656); assay: torsin A binders from cell lysate, primary screen, small-molecule microarray, wild-type, 635/667 nm (AID 1149); details: COS7 hTOR1A-WT lysate, 635 nm fluorescence, higher = more signal
# Torsin-1A (Homo sapiens), sequence (O14656 whole entry, looked up): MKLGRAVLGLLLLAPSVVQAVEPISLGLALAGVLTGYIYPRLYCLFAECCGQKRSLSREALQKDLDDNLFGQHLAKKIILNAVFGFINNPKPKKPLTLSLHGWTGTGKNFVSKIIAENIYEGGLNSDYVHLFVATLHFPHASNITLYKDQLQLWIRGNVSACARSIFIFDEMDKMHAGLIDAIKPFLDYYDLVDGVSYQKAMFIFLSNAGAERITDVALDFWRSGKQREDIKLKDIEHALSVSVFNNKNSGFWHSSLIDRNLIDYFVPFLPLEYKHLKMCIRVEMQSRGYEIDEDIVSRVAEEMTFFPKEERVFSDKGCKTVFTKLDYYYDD
# Torsin-1A (Homo sapiens) [18] = molecular target: Torsin-1A (Homo sapiens) (UniProt O14656); assay: small-molecule binders of mutant TOR1A in lysate, primary screen, cell lysate, small-molecule microarray, COS7 lysate, 635/667 nm fluorescence (AID 1150); details: COS7 hTOR1A mutant lysate, 635 nm fluorescence, higher = more signal;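 further: score pools 667 nm emission and signal to noise measuring lysate protein binding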
# [19] = tested on: Sonic hedgehog protein (Shh); assay: small-molecule binders of Shh protein, primary screen, biochemical, small-molecule microarray, 635/667 nm fluorescence (AID 1151); details: small-molecule microarray binding, 635 nm fluorescence; higher = more signal;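 further: Shh protein binding to compounds spotted on small-molecule microarray slides; score combines spot fluorescence intensity with signal-to-noise across triplicate slides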
SMILES,composite z-score [1],composite z-score [2],composite z-score [3],composite z-score [4],composite z-score [5],composite z-score [6],z-score [7],composite z-score (Lefty1),composite z-score [8],z-score [9],composite z-score [10],z-score [11],z-score [12],z-score [13],z-score [14],composite z-score [15],composite z-score [16],composite z-score (Torsin-1A (Homo sapiens) [17]),composite z-score (Torsin-1A (Homo sapiens) [18]),composite z-score [19]
CN(C)C(=O)C1N=C(c2ccc(OCCCO)cc2)N(c2ccccc2)O1 (stereo not given),1.33,1.13,0.268,0.598,1.35,1.8,0.936,1.29,0.586,-14.9 (active),1.15,-1.17 (inactive),0.265 (inactive),0.0451 (inactive),-0.102 (inactive),-0.151,0.0658,1.19,1.56,2.03
C=CCN1C(=O)[C@@]2(CCS(=O)(=O)c3ccccc3)N=C(c3ccc(OCCCO)cc3)O[C@H]2c2ccccc21,1.34,1.25,0.763,0.884,1.45,1.78,0.821,0.952,0.37,-1.48 (inactive),0.889,-2.49 (inactive),0.369 (inactive),-0.0808 (inactive),-1.28 (inactive),0.636,0.198,1.16,0.426,2.07
CCOC(=O)C1=CC[C@@H](c2ccc(OCc3ccccc3)c(OC)c2)N(S(=O)(=O)c2ccc(C)cc2)[C@H]1c1ccc(SC)cc1,1.44,1.24,0.398,0.715,0.761,0.159,-0.219,0.542,0.71,0.107 (inactive),0.683,-1.51 (inactive),0.765 (inactive),0.967 (inactive),0.137 (inactive),1.42,0.113,1.28,1.4,0.249
NC(=O)NCC#Cc1ccc2c(c1)[C@]1(C(=O)N2)[C@H](C(=O)NC[C@H](O)c2ccccc2)[C@H]2C(=O)O[C@H](c3ccccc3)[C@H](c3ccccc3)N2[C@@H]1c1ccc(OCCO)cc1,-0.0888,1.05,-0.0193,0.829,1.29,0.177,-0.303,-0.0126,0.915,-1.9 (inactive),0.496,0.546 (inactive),-0.223 (inactive),-0.698 (inactive),-0.535 (inactive),0.661,0.185,-0.0075,-0.002,0.728
O=C(NCC(F)(F)F)[C@@H]1c2ccccc2C(=O)N(Cc2ccccc2C(F)(F)F)[C@H]1c1ccc(CO)cc1,0.219,-0.479,-0.335,-1.14,0.706,0.548,0.0955,-0.569,-0.885,0.461 (inactive),0.38,-0.325 (inactive),0.266 (inactive),-0.295 (inactive),1.02 (inactive),-0.631,0.0906,0.702,-0.274,0.0223
COCCOC(=O)N1C(=O)[C@@]2(c3cc(C#Cc4ccc(OC)cc4)ccc31)[C@H](c1ccc(O)cc1)N1[C@H](c3ccccc3)[C@H](c3ccccc3)OC(=O)[C@H]1[C@@H]2C(=O)N1CCCCCCC1,-1.01,1.11,0.415,0.377,1.25,0.408,-0.421,0.391,0.484,-0.564 (inactive),0.608,-0.86 (inactive),-0.144 (inactive),0.0653 (inactive),0.895 (inactive),1.25,1.12,-0.0107,0.913,0.379
CCOC(=O)C1=CC[C@@H](c2cccc(Cl)c2)N(S(=O)(=O)c2ccc(C)cc2)C1,1.66,1.14,0.399,-0.112,0.191,-0.0072,2.48,-0.345,0.844,-2.75 (inactive),-0.159,-5.08 (inactive),-0.06 (inactive),-0.574 (inactive),0.132 (inactive),0.449,0.0173,0.176,0.193,-0.327
O=C1NC(=O)C2C1C=CC(C(O)c1cccc3ccccc13)N2Nc1ccc(Cl)cc1Cl (stereo not given),1.92,1.16,0.442,0.838,0.425,-0.517,-1.28,-0.734,0.758,0.0698 (inactive),0.288,-1.96 (inactive),-0.329 (inactive),-0.14 (inactive),-0.572 (inactive),0.984,0.153,-0.616,1.01,-0.325
COC(=O)[C@@]1(Cc2ccc(F)cc2)[C@H]2c3cc(C(=O)N(C)C)n(CCc4ccc(O)c(OC)c4)c3C[C@H]2CN1C(=O)c1ccccc1,0.339,0.923,0.0947,0.886,0.472,0.741,0.345,-0.244,0.312,0.215 (inactive),2.23,0.462 (inactive),-0.0301 (inactive),0.783 (inactive),0.15 (inactive),0.637,1.62,0.334,0.234,-0.804
CCOC(=O)[C@H]1[C@@H]2C(=O)N3CCC[C@H]3[C@H](O[Si](C(C)C)(C(C)C)C(C)C)[C@H]2C=C2CCN(S(=O)(=O)c3ccc(C)cc3)C[C@H]21,0.173,0.837,-0.268,0.938,0.727,0.143,1.8,0.672,0.255,-0.404 (inactive),0.0328,-5.75 (inactive),0.426 (inactive),0.673 (inactive),0.986 (inactive),1.03,-0.0468,0.353,0.163,1.58
